Usually inhibition stands for the change of the read-out against control, counted positive when it falls.

SMILES strings stand for the structures. For part of these data: Results with a measured potency or affinity are listed apart.

One assay can be described thus: blockers of polyQ-driven CASP3 activation – cell-based (AID 1583). The settings on record: polyglutamine-induced caspase-3 activation, cell assay; stronger effect = higher value;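 tested at 10 µM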.
`OCCN1CCN(CCCN2c3ccccc3Sc3ccc(C(F)(F)F)cc32)CC1`: the inhibition is -7.66%.

`NS(=O)(=O)c1cc2c(cc1Cl)NC=NS2(=O)=O`: the inhibition is -50.5%.

In the case of `O=C1C(CCS(=O)c2ccccc2)C(=O)N(c2ccccc2)N1c1ccccc1` (centres undefined), the inhibition is 18.6%.

With `Cc1ccc(-c2cc(C(F)(F)F)nn2-c2ccc(S(N)(=O)=O)cc2)cc1`, the inhibition is 23.5%.

For `Cc1ccccc1C(OCCN(C)C)c1ccccc1` (centres undefined), the inhibition is -34.1%.

As for `CCc1nc(N)nc(N)c1-c1ccc(Cl)cc1`, the inhibition was -13.9%.

With `CN(C)CCOC(c1ccc(Cl)cc1)c1ccccn1` (centres undefined), the inhibition is -21.2%.

For `Nc1ncn([C@@H]2O[C@H](CO)[C@@H](O)[C@H]2O)c(=O)n1`, the inhibition was -3.83%.

For `NCc1ccc(S(N)(=O)=O)cc1`, the inhibition was -6.75%.

Turning to `Cc1ccc(C)c(OCCCC(C)(C)C(=O)O)c1`, the inhibition is 5.02%.

Consider `NS(=O)(=O)c1cc2c(cc1C(F)(F)F)NC(Cc1ccccc1)NS2(=O)=O` (centres undefined), for which the inhibition came out at 23.3%.

For the molecule `COC1=CC(=O)C[C@@H](C)[C@]12Oc1c(Cl)c(OC)cc(OC)c1C2=O`, the inhibition is 4.47%.

As for `Cc1cn([C@H]2C[C@H](N=[N+]=[N-])[C@@H](CO)O2)c(=O)[nH]c1=O`, the inhibition was -8.49%.

For `COc1ccc(OC)c(C(O)CNC(=O)CN)c1` (centres undefined), the inhibition was -17.3%.

Turning to `OC(CCN1CCCC1)(c1ccccc1)C1CCCCC1` (centres undefined), the inhibition amounted to 2.81%.

For the molecule `CCCNCC(O)COc1ccccc1C(=O)CCc1ccccc1` (centres undefined), the inhibition was -14.1%.

`NC(=O)c1cnccn1`: the inhibition is -0.34%.

For the molecule `COc1ccccc1OCC(O)COC(N)=O` (centres undefined), the inhibition was -7.05%.

`COC(=O)Nc1nc2ccc(C(=O)c3ccccc3)cc2[nH]1`: the inhibition was -5.42%.

As for `Cn1cnc([N+](=O)[O-])c1Sc1ncnc2nc[nH]c12`, the inhibition came out at 18.4%.

On to `c1ccc2[nH]c(-c3cscn3)nc2c1`, for which the inhibition was -3.31%.

Take `Cc1onc(-c2c(Cl)cccc2Cl)c1C(=O)N[C@@H]1C(=O)N2[C@@H]1SC(C)(C)[C@@H]2C(=O)O`: the inhibition came to 12.4%.

For `Clc1ccc2c(c1)C(N1CCNCC1)=Nc1ccccc1O2`, the inhibition was 0.62%.

With `CO[C@@]1(NC(=O)Cc2cccs2)C(=O)N2C(C(=O)O)=C(COC(N)=O)CS[C@@H]21`, the inhibition stood at 10%.

Regarding `CCc1cccc2c3c([nH]c12)C(CC)(CC(=O)O)OCC3` (centres undefined), the inhibition was 10.4%.

Take `CC(C)(C)NCC(O)COc1cccc2c1C[C@H](O)[C@H](O)C2` (some centres undefined): the inhibition is 27.5%.

As to `O=S(=O)(O)CCS`, the inhibition is -57.1%.

Regarding `O=c1[nH]cc(F)c(=O)[nH]1`, the inhibition was determined as 7.47%.

A short description of the next assay: yeast 75Q aggregation reduction – 75Q-TubU reporter (AID 1593). The note with it: Yeast 75Q polyglutamine aggregation reporter.
`OCCN1CCN(CCCN2c3ccccc3Sc3ccc(C(F)(F)F)cc32)CC1` came in with a score of 1.32.

The molecule `NS(=O)(=O)c1cc2c(cc1Cl)NC=NS2(=O)=O` returned a score of 1.24.

Consider `O=C1C(CCS(=O)c2ccccc2)C(=O)N(c2ccccc2)N1c1ccccc1` (centres undefined), for which the score was 0.1.

In turn, `Cc1ccc(-c2cc(C(F)(F)F)nn2-c2ccc(S(N)(=O)=O)cc2)cc1` returned a score of -0.03.

Molecule `Cc1ccccc1C(OCCN(C)C)c1ccccc1` (centres undefined) gave a score of 1.23.

Take `CCc1nc(N)nc(N)c1-c1ccc(Cl)cc1`: the score was found to be 1.35.

For the molecule `CN(C)CCOC(c1ccc(Cl)cc1)c1ccccn1` (centres undefined), the score was determined as 1.7.

`Nc1ncn([C@@H]2O[C@H](CO)[C@@H](O)[C@H]2O)c(=O)n1` registered a score of 1.31.

In turn, `NCc1ccc(S(N)(=O)=O)cc1` displayed a score of 1.19.

`Cc1ccc(C)c(OCCCC(C)(C)C(=O)O)c1` showed a score of -0.33.

Turning to `NS(=O)(=O)c1cc2c(cc1C(F)(F)F)NC(Cc1ccccc1)NS2(=O)=O` (centres undefined), the score was 1.25.

Turning to `COC1=CC(=O)C[C@@H](C)[C@]12Oc1c(Cl)c(OC)cc(OC)c1C2=O`, the score was determined as 1.

`Cc1cn([C@H]2C[C@H](N=[N+]=[N-])[C@@H](CO)O2)c(=O)[nH]c1=O` displayed a score of 1.46.

Turning to `COc1ccc(OC)c(C(O)CNC(=O)CN)c1` (centres undefined), the score was determined as 1.3.

Molecule `OC(CCN1CCCC1)(c1ccccc1)C1CCCCC1` (centres undefined) showed a score of 1.52.

`CCCNCC(O)COc1ccccc1C(=O)CCc1ccccc1` (centres undefined) showed a score of 1.02.

`NC(=O)c1cnccn1` had a score of 1.27.

Take `COc1ccccc1OCC(O)COC(N)=O` (centres undefined): the score stood at 1.41.

`COC(=O)Nc1nc2ccc(C(=O)c3ccccc3)cc2[nH]1` registered a score of 0.63.

The molecule `Cn1cnc([N+](=O)[O-])c1Sc1ncnc2nc[nH]c12` came in with a score of 0.86.

The molecule `c1ccc2[nH]c(-c3cscn3)nc2c1` displayed a score of 0.53.

For `Cc1onc(-c2c(Cl)cccc2Cl)c1C(=O)N[C@@H]1C(=O)N2[C@@H]1SC(C)(C)[C@@H]2C(=O)O`, the score was 1.26.

On to `Clc1ccc2c(c1)C(N1CCNCC1)=Nc1ccccc1O2`, for which the score was determined as 1.21.

`CO[C@@]1(NC(=O)Cc2cccs2)C(=O)N2C(C(=O)O)=C(COC(N)=O)CS[C@@H]21` returned a score of 0.25.

`CCc1cccc2c3c([nH]c12)C(CC)(CC(=O)O)OCC3` (centres undefined): the score was found to be 1.08.

The molecule `CC(C)(C)NCC(O)COc1cccc2c1C[C@H](O)[C@H](O)C2` (some centres undefined) had a score of 1.45.

`O=S(=O)(O)CCS` had a score of 1.3.

In turn, `O=c1[nH]cc(F)c(=O)[nH]1` had a score of 0.35.

The nature of a further assay: restoration of touch response, mutant HTT neurons – whole organism, C. elegans mechanosensory neurons, N-terminal huntingtin (AID 1599). The settings on record: C. elegans polyQ-huntingtin mechanosensory neurons, stronger effect = higher value.
In the case of `OCCN1CCN(CCCN2c3ccccc3Sc3ccc(C(F)(F)F)cc32)CC1`, the rescue above control amounted to 0.

`NS(=O)(=O)c1cc2c(cc1Cl)NC=NS2(=O)=O` had a rescue above control of 7.98.

As for `O=C1C(CCS(=O)c2ccccc2)C(=O)N(c2ccccc2)N1c1ccccc1` (centres undefined), the rescue above control was -11.1.

`Cc1ccc(-c2cc(C(F)(F)F)nn2-c2ccc(S(N)(=O)=O)cc2)cc1` gave a rescue above control of 17.2.

Turning to `Cc1ccccc1C(OCCN(C)C)c1ccccc1` (centres undefined), the rescue above control was -6.28.

The molecule `CCc1nc(N)nc(N)c1-c1ccc(Cl)cc1` gave a rescue above control of 26.6.

In turn, `CN(C)CCOC(c1ccc(Cl)cc1)c1ccccn1` (centres undefined) displayed a rescue above control of -1.97.

In the case of `Nc1ncn([C@@H]2O[C@H](CO)[C@@H](O)[C@H]2O)c(=O)n1`, the rescue above control came to 17.7.

In turn, `NCc1ccc(S(N)(=O)=O)cc1` displayed a rescue above control of -7.83.

The molecule `Cc1ccc(C)c(OCCCC(C)(C)C(=O)O)c1` showed a rescue above control of 6.5.

Take `NS(=O)(=O)c1cc2c(cc1C(F)(F)F)NC(Cc1ccccc1)NS2(=O)=O` (centres undefined): the rescue above control was -3.69.

Regarding `COC1=CC(=O)C[C@@H](C)[C@]12Oc1c(Cl)c(OC)cc(OC)c1C2=O`, the rescue above control was -5.31.

As to `Cc1cn([C@H]2C[C@H](N=[N+]=[N-])[C@@H](CO)O2)c(=O)[nH]c1=O`, the rescue above control stood at 1.62.

In the case of `COc1ccc(OC)c(C(O)CNC(=O)CN)c1` (centres undefined), the rescue above control was -4.55.

In turn, `OC(CCN1CCCC1)(c1ccccc1)C1CCCCC1` (centres undefined) showed a rescue above control of 0.33.

Molecule `CCCNCC(O)COc1ccccc1C(=O)CCc1ccccc1` (centres undefined) yielded a rescue above control of 2.07.

Molecule `NC(=O)c1cnccn1` yielded a rescue above control of -9.49.

Molecule `COc1ccccc1OCC(O)COC(N)=O` (centres undefined) had a rescue above control of 1.68.

In the case of `COC(=O)Nc1nc2ccc(C(=O)c3ccccc3)cc2[nH]1`, the rescue above control is -9.11.

The molecule `Cn1cnc([N+](=O)[O-])c1Sc1ncnc2nc[nH]c12` gave a rescue above control of -3.67.

In turn, `c1ccc2[nH]c(-c3cscn3)nc2c1` gave a rescue above control of -3.36.

`Cc1onc(-c2c(Cl)cccc2Cl)c1C(=O)N[C@@H]1C(=O)N2[C@@H]1SC(C)(C)[C@@H]2C(=O)O`: the rescue above control is 8.15.

In the case of `Clc1ccc2c(c1)C(N1CCNCC1)=Nc1ccccc1O2`, the rescue above control was determined as 6.68.

With `CO[C@@]1(NC(=O)Cc2cccs2)C(=O)N2C(C(=O)O)=C(COC(N)=O)CS[C@@H]21`, the rescue above control was -4.75.

Regarding `CCc1cccc2c3c([nH]c12)C(CC)(CC(=O)O)OCC3` (centres undefined), the rescue above control is -7.42.

Regarding `CC(C)(C)NCC(O)COc1cccc2c1C[C@H](O)[C@H](O)C2` (some centres undefined), the rescue above control was -2.31.

Regarding `O=S(=O)(O)CCS`, the rescue above control is -8.48.

`O=c1[nH]cc(F)c(=O)[nH]1`: the rescue above control was -13.1.

(Values after PubChem BioAssay.)
